Reference: ChEMBL document CHEMBL1961873, “Compounds: GSK PKIS; Assays: Nanosyn kinase panel” (2012)

Biological target: Tyrosine-protein kinase Srms (Homo sapiens) (UniProt Q9H3Y6)
Settings: at 1 µM

Tyrosine-protein kinase Srms (Homo sapiens), sequence (Q9H3Y6 whole entry): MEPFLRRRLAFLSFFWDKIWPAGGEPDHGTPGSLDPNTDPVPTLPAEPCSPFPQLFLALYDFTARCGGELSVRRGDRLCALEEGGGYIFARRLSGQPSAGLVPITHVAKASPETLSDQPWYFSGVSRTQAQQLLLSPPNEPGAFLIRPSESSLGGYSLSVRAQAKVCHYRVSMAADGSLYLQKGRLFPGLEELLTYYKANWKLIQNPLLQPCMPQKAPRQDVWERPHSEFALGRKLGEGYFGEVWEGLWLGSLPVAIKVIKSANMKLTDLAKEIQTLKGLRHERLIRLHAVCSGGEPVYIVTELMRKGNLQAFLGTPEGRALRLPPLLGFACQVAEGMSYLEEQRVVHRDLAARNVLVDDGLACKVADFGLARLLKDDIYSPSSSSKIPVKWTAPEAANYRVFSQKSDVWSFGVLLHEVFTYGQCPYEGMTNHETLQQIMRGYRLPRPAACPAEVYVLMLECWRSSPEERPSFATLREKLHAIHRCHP

Going from `[O-][S+]1CCN(Cc2ccc(-c3ccc4ncnc(Nc5ccc(OCc6ccccc6)c(Cl)c5)c4c3)o2)CC1` to `O=S(=O)(CCOCc1ccc(-c2ccc3ncnc(Nc4ccc(OCc5cccc(F)c5)c(Cl)c4)c3c2)o1)c1ccccc1`, the inhibition falls from -2% to -2.52%.

First: C[C@@H](Oc1cc(-n2cnc3ccc(OC[C@@H](O)CO)cc32)sc1C(N)=O)c1ccccc1Cl
Second: NC(=O)c1sc(-n2cnc3ccccc32)cc1OCc1ccccc1Br
The inhibition of the first is higher: 2.19% for the first, -2.44% for the second.

Compared with `OCc1ccc(-c2nc(-c3ccccn3)c(-c3ccc4c(c3)OCO4)[nH]2)cc1`, `Oc1cccc(-c2nc(-c3ccccc3)[nH]c2-c2ccncc2)c1` is higher in inhibition: -1.19% for the first, 8.65% for the second.

First: NS(=O)(=O)c1ccc(Nc2cc(-c3cccc(O)c3)n[nH]2)cc1
Second: NS(=O)(=O)c1cccc(Nc2cc(-c3ccc(F)cc3)n[nH]2)c1
The inhibition of the first is lower: -7.29% for the first, 2.26% for the second.

Going from `Nc1ccc(C#Cc2cncnc2Nc2ccc(OCc3cccc(F)c3)c(Cl)c2)cc1` to `CN(C)C(=O)O[C@@H]1CN[C@@H](C#Cc2cc3ncnc(Nc4ccc(OCc5cccc(F)c5)c(Cl)c4)c3s2)C1`, the inhibition rises from -0.77% to -0.67%.

First: Cc1ccc(Nc2ccnc(Nc3cccc(C(N)=O)c3)n2)cc1O
Second: N#Cc1cccc(Nc2nccc(-c3cnn4ncccc34)n2)c1
The inhibition of the first is higher: 41% for the first, 14.7% for the second.

Compared with `CCCN1CCCC(c2ccc(Nc3nc(Nc4cc(F)ccc4C(N)=O)c4cc[nH]c4n3)c(OC)c2)C1` (centres undefined), `CCS(=O)(=O)c1ccc(OC)c(Nc2nccc(N(C)c3ccc4c(C)n[nH]c4c3)n2)c1` is higher in inhibition: 22.1% for the first, 50.3% for the second.

First: COc1cc(Nc2nccc(-c3cnn4ncccc34)n2)cc(OC)c1
Second: FC(F)(F)c1ccc(-c2nn3ncccc3c2-c2ccnc(Nc3ccc4c(c3)OCCO4)n2)cc1
The inhibition of the first is lower: 6.85% for the first, 8.73% for the second.

Going from `CS(=O)(=O)CCNCc1nc(-c2ccc3ncnc(Nc4ccc(OCc5cccc(C(F)(F)F)c5)cc4)c3c2)cs1` to `COc1ccc2ncnc(Nc3ccc(OCc4ccccc4)cc3)c2c1`, the inhibition rises from -3.56% to 0.6%.

Going from `Cc1ccc(O)cc1Nc1ccnc2ccc(S(C)(=O)=O)cc12` to `COc1cccc(-n2ncc3c(N/N=C/c4ccc(S(C)(=O)=O)cc4)ncnc32)c1`, the inhibition falls from 69% to 17.8%.

Going from `Cc1nc(-c2ccccc2)n2nc(NCCCN3CCOCC3)ncc12` to `Nc1nccc(-c2c(-c3ccc(F)cc3)ncn2CCCN2CCOCC2)n1`, the inhibition falls from 2.27% to 1.12%.

Going from `CS(=O)(=O)Nc1cccc(-c2ccc3c(NC(=O)C4CC4)n[nH]c3c2)c1` to `Cc1ccc(C(=O)NC2CC2)cc1-c1ccc2[nH]ncc2c1`, the inhibition rises from -2.43% to 0.94%.

First: COc1cccc(-n2ncc3c(N/N=C/c4ccc(C)cc4)ncnc32)c1
Second: COc1cc(/C=N/Nc2ncnc3c2cnn3C(C)C)ccc1O
The inhibition of the first is lower: -0.01% for the first, 4.98% for the second.

First: COC(=O)c1ccc2c(c1)C(=Cc1cc(Br)c(O)c(Br)c1)C(=O)N2
Second: COC(=O)Nc1nc2cc(Oc3ccc(NC(=O)Nc4cccc(Br)c4)cc3)ccc2[nH]1
The inhibition of the first is higher: 75.9% for the first, 3.49% for the second.

Going from `Cc1cc(-c2ccccn2)cc(C)c1/C=C/c1cncc(-c2nn[nH]n2)c1` to `Cc1ccc2c(-c3ccnc(Nc4cccc(C(F)(F)F)c4)n3)c(-c3ccccc3)nn2n1`, the inhibition rises from 11.8% to 22.1%.

First: CN1CCN(C(=O)c2ccc(NC(=O)Nc3ccc(N(C)c4ccnc(Nc5ccc(CS(C)(=O)=O)cc5)n4)cc3)cc2)CC1
Second: COc1cc2ncn(-c3cc(OCc4ccccc4S(C)(=O)=O)c(C#N)s3)c2cc1OC
The inhibition of the first is lower: 5.6% for the first, 26.9% for the second.

With `COc1cc2ncnc(Nc3ccc(C)c(O)c3)c2cc1OC` the inhibition was 18.7%.

Biological target: Tyrosine-protein kinase SYK (Homo sapiens) (UniProt P43405);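 note: reported percentages are mean inhibition values for SYK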
Settings: at 0.1 µM

First: [O-][S+]1CCN(Cc2ccc(-c3ccc4ncnc(Nc5ccc(OCc6ccccc6)c(Cl)c5)c4c3)o2)CC1
Second: O=S(=O)(CCOCc1ccc(-c2ccc3ncnc(Nc4ccc(OCc5cccc(F)c5)c(Cl)c4)c3c2)o1)c1ccccc1
The inhibition of the first is lower: 1.18% for the first, 1.93% for the second.

Going from `C[C@@H](Oc1cc(-n2cnc3ccc(OC[C@@H](O)CO)cc32)sc1C(N)=O)c1ccccc1Cl` to `NC(=O)c1sc(-n2cnc3ccccc32)cc1OCc1ccccc1Br`, the inhibition falls from 1.72% to 0.26%.

Going from `OCc1ccc(-c2nc(-c3ccccn3)c(-c3ccc4c(c3)OCO4)[nH]2)cc1` to `Oc1cccc(-c2nc(-c3ccccc3)[nH]c2-c2ccncc2)c1`, the inhibition rises from -7.53% to -2.15%.

Going from `NS(=O)(=O)c1ccc(Nc2cc(-c3cccc(O)c3)n[nH]2)cc1` to `NS(=O)(=O)c1cccc(Nc2cc(-c3ccc(F)cc3)n[nH]2)c1`, the inhibition rises from -3.9% to -3.53%.

Going from `Nc1ccc(C#Cc2cncnc2Nc2ccc(OCc3cccc(F)c3)c(Cl)c2)cc1` to `CN(C)C(=O)O[C@@H]1CN[C@@H](C#Cc2cc3ncnc(Nc4ccc(OCc5cccc(F)c5)c(Cl)c4)c3s2)C1`, the inhibition rises from -0.35% to 6.58%.

First: Cc1ccc(Nc2ccnc(Nc3cccc(C(N)=O)c3)n2)cc1O
Second: Cc1ccc(O)cc1Nc1ccnc2ccc(S(C)(=O)=O)cc12
The inhibition of the first is higher: -7.65% for the first, -7.79% for the second.

Going from `COc1cc(Nc2nccc(-c3cnn4ncccc34)n2)cc(OC)c1` to `FC(F)(F)c1ccc(-c2nn3ncccc3c2-c2ccnc(Nc3ccc4c(c3)OCCO4)n2)cc1`, the inhibition rises from -0.4% to 3.37%.

Going from `CS(=O)(=O)CCNCc1nc(-c2ccc3ncnc(Nc4ccc(OCc5cccc(C(F)(F)F)c5)cc4)c3c2)cs1` to `COc1ccc2ncnc(Nc3ccc(OCc4ccccc4)cc3)c2c1`, the inhibition falls from 0.35% to -3.74%.

First: Cc1nc(-c2ccccc2)n2nc(NCCCN3CCOCC3)ncc12
Second: Nc1nccc(-c2c(-c3ccc(F)cc3)ncn2CCCN2CCOCC2)n1
The inhibition of the first is higher: 1.44% for the first, -6.28% for the second.

First: COc1cccc(-n2ncc3c(N/N=C/c4ccc(S(C)(=O)=O)cc4)ncnc32)c1
Second: COc1cccc(-n2ncc3c(N/N=C/c4ccc(C)cc4)ncnc32)c1
The inhibition of the first is lower: -2.46% for the first, 0.52% for the second.

Going from `CS(=O)(=O)Nc1cccc(-c2ccc3c(NC(=O)C4CC4)n[nH]c3c2)c1` to `Cc1ccc(C(=O)NC2CC2)cc1-c1ccc2[nH]ncc2c1`, the inhibition falls from -1.34% to -1.71%.

First: COC(=O)c1ccc2c(c1)C(=Cc1cc(Br)c(O)c(Br)c1)C(=O)N2
Second: COC(=O)Nc1nc2cc(Oc3ccc(NC(=O)Nc4cccc(Br)c4)cc3)ccc2[nH]1
The inhibition of the first is higher: 0.74% for the first, -1.46% for the second.

Compared with `CCS(=O)(=O)c1ccc(OC)c(Nc2nccc(N(C)c3ccc4c(C)n[nH]c4c3)n2)c1`, `CN1CCN(C(=O)c2ccc(NC(=O)Nc3ccc(N(C)c4ccnc(Nc5ccc(CS(C)(=O)=O)cc5)n4)cc3)cc2)CC1` is higher in inhibition: -1.92% for the first, -0.89% for the second.

First: Cc1cc(-c2ccccn2)cc(C)c1/C=C/c1cncc(-c2nn[nH]n2)c1
Second: Cc1ccc2c(-c3ccnc(Nc4cccc(C(F)(F)F)c4)n3)c(-c3ccccc3)nn2n1
The inhibition of the first is lower: -0.33% for the first, 0.45% for the second.

Compared with `COc1cc(/C=N/Nc2ncnc3c2cnn3C(C)C)ccc1O`, `COc1cc2ncnc(Nc3ccc(C)c(O)c3)c2cc1OC` is lower in inhibition: -1.05% for the first, -4.37% for the second.

`COc1cc2ncn(-c3cc(OCc4ccccc4S(C)(=O)=O)c(C#N)s3)c2cc1OC` showed an inhibition of -8.27%.
